Source: PubChem BioAssay (NCATS)
Results filed as inconclusive are left out. Active and inactive are the calls of the source. Unless noted, calls come from the whole dose curve; as a rule, active = well fitted curve in the direction sought with a large enough effect; inconclusive = small, poorly fitted or top-dose-only effect, or another doubt; inactive = no such curve, though single readings can be large; an effect the other way counts as inactive or inconclusive.

How the values were obtained:
[1] = target: Lysosomal acid glucosylceramidase (Homo sapiens) (UniProt P04062); experiment: Glucocerebrosidase-p2 (AID 348; in the data active = potency below about 10 µM; note: potency is the fitted concentration of half-maximal effect); conditions: purified GBA, blue fluorogenic substrate, 40 min
Sequence of Lysosomal acid glucosylceramidase (Homo sapiens) (P04062 whole entry, looked up): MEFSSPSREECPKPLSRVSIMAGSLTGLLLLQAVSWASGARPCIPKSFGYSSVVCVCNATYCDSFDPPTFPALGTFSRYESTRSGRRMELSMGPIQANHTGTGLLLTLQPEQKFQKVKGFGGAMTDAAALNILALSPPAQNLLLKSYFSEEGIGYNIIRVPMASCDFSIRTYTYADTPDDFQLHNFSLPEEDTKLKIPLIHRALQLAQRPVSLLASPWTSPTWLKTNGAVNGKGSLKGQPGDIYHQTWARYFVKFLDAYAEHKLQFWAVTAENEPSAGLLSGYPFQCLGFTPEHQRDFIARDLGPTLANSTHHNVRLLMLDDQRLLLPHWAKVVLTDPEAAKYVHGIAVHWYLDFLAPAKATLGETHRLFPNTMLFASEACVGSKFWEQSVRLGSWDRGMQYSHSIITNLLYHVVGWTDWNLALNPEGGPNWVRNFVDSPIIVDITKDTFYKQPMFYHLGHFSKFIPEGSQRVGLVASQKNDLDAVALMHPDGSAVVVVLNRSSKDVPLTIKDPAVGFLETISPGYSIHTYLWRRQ
Method in brief: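 Normal human glucocerebrosidase (0.2 nM) with blue fluorogenic substrate (80 uM final) in citrate/phosphate pH 5.9 with 10mM sodium taurocholate, 0.01% tween-20; 40 min RT, NaOH/glycine stop; fluorescence Ex 365/Em 440; AC50 from a titration from 0.6 nM upwards.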

[2] = AP1 Signaling Pathway (AID 357; active = well fitted curve in either direction with a large enough effect, not every such curve was filed as active;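 note: ME-180 reporter cells stimulated with EGF at its EC50 level; % is set by controls: 0 for no effect and ±100 for the full control effect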); conditions: ME-180 AP-1-bla reporter, EGF-induced, beta-lactamase ratio, 5 h; at 7.69 µM (top of the series) unless noted
Method in brief: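 Cells are seeded overnight, exposed to compound titrations and an EC50 level of EGF for 5 hours at 37 °C, then loaded with CCF4 dye for 2.5 hours. Beta-lactamase activity under the AP-1 element is read as a blue/green ratio.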

[3] = target: Cytochrome P450 1A2 (Homo sapiens) (UniProt P05177); experiment: p450-cyp1a2 (AID 410; calls by dose curve; note: potency is the fitted concentration of half-maximal effect;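 for activity change, negative = inhibition: -100% = full effect of reference inhibitor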); conditions: recombinant CYP1A2, luciferin-ME demethylation, luminescence; series mostly up to 57 µM
Sequence of Cytochrome P450 1A2 (Homo sapiens) (P05177 whole entry, looked up): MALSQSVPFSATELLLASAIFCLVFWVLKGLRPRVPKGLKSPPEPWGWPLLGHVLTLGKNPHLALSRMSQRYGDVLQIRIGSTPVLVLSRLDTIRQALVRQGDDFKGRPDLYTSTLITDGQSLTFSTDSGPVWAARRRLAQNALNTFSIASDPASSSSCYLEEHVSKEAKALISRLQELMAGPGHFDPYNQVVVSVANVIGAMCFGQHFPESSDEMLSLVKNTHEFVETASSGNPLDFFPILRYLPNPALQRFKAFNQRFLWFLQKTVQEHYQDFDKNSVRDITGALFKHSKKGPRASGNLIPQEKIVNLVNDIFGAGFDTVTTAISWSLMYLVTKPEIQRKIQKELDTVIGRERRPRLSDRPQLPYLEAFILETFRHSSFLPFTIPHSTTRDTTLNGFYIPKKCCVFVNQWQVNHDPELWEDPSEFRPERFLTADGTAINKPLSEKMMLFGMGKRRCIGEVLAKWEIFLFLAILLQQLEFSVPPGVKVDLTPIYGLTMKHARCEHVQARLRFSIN
Method in brief: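 O-Demethylation of luciferin 6' methyl ether by human CYP1A2 is monitored as luciferase luminescence. Substrate sits at Km (100uM); enzyme is 20nM. Values are scaled to 57 uM furafylline as maximal inhibition.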

[4] = target: Glucocorticoid receptor (Homo sapiens) (UniProt P04150); experiment: GR-GFP Redistribution (AID 450;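 active = compounds whose dose series gives a full or clear partial fitted curve of increased nuclear translocation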; note: potency is the fitted concentration of half-maximal effect); conditions: U2OS GR-GFP nuclear translocation, laser cytometry, 2 h
Sequence of Glucocorticoid receptor (Homo sapiens) (P04150 whole entry, looked up, the tested form may be a part): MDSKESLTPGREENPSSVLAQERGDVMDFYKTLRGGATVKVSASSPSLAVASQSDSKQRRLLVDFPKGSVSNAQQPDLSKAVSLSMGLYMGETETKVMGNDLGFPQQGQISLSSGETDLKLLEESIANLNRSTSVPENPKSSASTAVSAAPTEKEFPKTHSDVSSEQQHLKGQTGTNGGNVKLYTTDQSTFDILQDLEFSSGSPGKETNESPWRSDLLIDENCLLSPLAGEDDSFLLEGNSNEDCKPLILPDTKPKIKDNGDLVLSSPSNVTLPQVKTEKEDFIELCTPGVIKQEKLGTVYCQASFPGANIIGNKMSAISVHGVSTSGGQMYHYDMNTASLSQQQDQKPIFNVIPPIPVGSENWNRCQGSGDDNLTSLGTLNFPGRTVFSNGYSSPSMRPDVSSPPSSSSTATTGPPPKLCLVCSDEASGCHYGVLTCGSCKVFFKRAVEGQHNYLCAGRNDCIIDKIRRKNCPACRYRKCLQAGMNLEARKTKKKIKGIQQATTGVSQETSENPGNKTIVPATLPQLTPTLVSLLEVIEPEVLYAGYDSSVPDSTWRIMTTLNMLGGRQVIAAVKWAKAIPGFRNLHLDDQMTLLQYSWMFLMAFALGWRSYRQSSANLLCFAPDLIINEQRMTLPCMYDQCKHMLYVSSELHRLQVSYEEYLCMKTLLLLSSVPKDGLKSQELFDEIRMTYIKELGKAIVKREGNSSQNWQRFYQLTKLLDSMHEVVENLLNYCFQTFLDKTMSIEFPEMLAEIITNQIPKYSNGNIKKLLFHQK

[5] = target: Glucocorticoid receptor (Homo sapiens) (UniProt P04150); experiment: GR-EFC Redistribution (AID 451; calls by dose curve; note: potency is the fitted concentration of half-maximal effect); conditions: CHO-K1 GR-EFC translocation, beta-gal luminescence, 2 h
Method in brief: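 CHO-K1 cells stably expressing nuclear-localized β-gal enzyme acceptor and GR fused C-terminally to the enzyme donor fragment; ligand-driven nuclear translocation restores β-gal by complementation. Compounds titrated up to 46 uM final, 2 h at 37 °C; luminescence read.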

[6] = target: Mitogen-activated protein kinase 10 (Mus musculus) (UniProt Q61831); experiment: JNK3 AlphaScreen Assay (AID 530; active = well fitted curve in either direction with a large enough effect, not every such curve was filed as active;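 note: kinase came from lysate of stimulated human HepG2 cells; signal reports phosphorylation of biotinylated GST-cJun 1-79 at Ser73 with 10 µM ATP; % is set by controls: 0 for no effect and ±100 for the full control effect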); conditions: JNK3 lysate, c-Jun phosphorylation; series mostly up to 57.1 µM
Method in brief: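 Phosphorylation of biotinylated GST-cJun(1-79) at Ser73 is measured by AlphaScreen proximity luminescence. Enzyme is JNK3 in HepG2 lysates activated with interleukin-1beta and tumor necrosis factor alpha; ATP is 10 uM final.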

[7] = target: 3',5'-cyclic-AMP phosphodiesterase 4B (Homo sapiens) (UniProt Q07343); experiment: qHTS Assay for Inhibitors of PDE-IV (AID 607; active = well fitted activation curve with a large enough effect in the main read-out, with a control signal flat, not every such curve was filed as active; note: % of control where 0% means no effect); conditions: HEK293 ACTOne CNG channel cells, membrane potential fluorescence; series mostly up to 22.9 µM
Sequence of 3',5'-cyclic-AMP phosphodiesterase 4B (Homo sapiens) (Q07343 whole entry, looked up): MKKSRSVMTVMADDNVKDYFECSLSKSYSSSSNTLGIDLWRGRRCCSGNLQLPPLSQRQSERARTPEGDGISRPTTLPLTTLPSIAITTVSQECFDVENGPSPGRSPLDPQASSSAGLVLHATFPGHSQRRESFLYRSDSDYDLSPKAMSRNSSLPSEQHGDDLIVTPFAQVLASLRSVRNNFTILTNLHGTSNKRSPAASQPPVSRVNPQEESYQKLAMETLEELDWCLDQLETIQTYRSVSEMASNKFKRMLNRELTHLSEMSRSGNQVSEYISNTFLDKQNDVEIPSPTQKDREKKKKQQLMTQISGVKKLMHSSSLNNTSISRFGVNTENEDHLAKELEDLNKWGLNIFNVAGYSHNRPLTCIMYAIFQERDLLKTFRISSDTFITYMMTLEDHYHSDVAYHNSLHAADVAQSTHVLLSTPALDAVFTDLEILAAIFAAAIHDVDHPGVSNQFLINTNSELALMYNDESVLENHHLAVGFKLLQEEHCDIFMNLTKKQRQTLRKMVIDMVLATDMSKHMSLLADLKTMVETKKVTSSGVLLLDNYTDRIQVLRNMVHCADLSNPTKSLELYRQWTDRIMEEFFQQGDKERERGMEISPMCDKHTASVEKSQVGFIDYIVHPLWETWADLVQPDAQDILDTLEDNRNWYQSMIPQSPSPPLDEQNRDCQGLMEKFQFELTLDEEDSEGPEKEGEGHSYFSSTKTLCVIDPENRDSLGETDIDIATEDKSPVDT
Method in brief: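 The readout is membrane depolarisation from a cAMP-sensing CNG channel, detected with a potential dye at ex 535/em 590. Cells were HEK293-derived (endogenous PDE-IV) at 1000 cells/well, titrated up to 22.9 uM final.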

[8] = target: Cytochrome P450 3A4 (Homo sapiens) (UniProt P08684); experiment: qHTS Assay for Activators of Cytochrome P450 3A4 (AID 885); conditions: recombinant CYP3A4, Luciferin-PPXE luminescence, 60 min; series mostly up to 57.1 µM; note: nearly all actives have a fitted effect of over 65% in size
Sequence of Cytochrome P450 3A4 (Homo sapiens) (P08684 whole entry, looked up): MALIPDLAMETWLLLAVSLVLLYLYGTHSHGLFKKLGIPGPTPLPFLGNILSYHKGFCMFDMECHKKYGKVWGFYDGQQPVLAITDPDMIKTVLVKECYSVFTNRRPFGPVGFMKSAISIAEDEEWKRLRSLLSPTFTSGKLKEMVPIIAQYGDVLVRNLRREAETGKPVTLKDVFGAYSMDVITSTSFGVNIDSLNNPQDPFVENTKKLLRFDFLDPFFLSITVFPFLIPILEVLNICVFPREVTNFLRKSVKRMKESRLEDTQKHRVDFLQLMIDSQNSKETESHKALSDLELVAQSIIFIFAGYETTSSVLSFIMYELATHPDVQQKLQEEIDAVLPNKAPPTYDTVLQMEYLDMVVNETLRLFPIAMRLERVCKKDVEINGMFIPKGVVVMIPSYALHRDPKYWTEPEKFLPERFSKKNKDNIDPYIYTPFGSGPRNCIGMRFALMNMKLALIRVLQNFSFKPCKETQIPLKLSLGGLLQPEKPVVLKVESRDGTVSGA
Method in brief: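 Activators are scored by enhanced luminescence from CYP3A4 conversion of luciferin-PPXE (25uM, equal to KM) to luciferin, after 60 min at RT with an NADPH-regenerating system.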

[9] = qHTS Assay for Lipid Storage Modulators (AID 1519; calls by dose curve; note: potency is the fitted concentration of half-maximal effect); conditions: Drosophila S3 cells, BODIPY lipid droplet/cell ratio, laser cytometry, cells loaded with oleic acid; for activity change, negative = inhibition: at 57.5 µM (top of the series)
Method in brief: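 Cells seeded at 5,000 per well were treated with compounds over a concentration series and loaded with oleic acid (400 uM, as added). Lipid droplet fluorescence (488 nm excitation, 500-530 nm channel) was read by laser-scanning cytometry and normalized to 20 uM Triacsin C.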

[10] = target: Dual specificity protein kinase CLK4 (Homo sapiens) (UniProt Q9HAZ1); experiment: qHTS Assay for Inhibitors of CDC-like Kinase 4 (Kinase-Glo Assay) (AID 1770); conditions: recombinant Clk4, Kinase-Glo ATP depletion luminescence; series mostly up to 66.7 µM; note: nearly all actives have a fitted effect of over 65% in size; note: potency is the fitted concentration of half-maximal effect
Sequence of Dual specificity protein kinase CLK4 (Homo sapiens) (Q9HAZ1 whole entry, looked up): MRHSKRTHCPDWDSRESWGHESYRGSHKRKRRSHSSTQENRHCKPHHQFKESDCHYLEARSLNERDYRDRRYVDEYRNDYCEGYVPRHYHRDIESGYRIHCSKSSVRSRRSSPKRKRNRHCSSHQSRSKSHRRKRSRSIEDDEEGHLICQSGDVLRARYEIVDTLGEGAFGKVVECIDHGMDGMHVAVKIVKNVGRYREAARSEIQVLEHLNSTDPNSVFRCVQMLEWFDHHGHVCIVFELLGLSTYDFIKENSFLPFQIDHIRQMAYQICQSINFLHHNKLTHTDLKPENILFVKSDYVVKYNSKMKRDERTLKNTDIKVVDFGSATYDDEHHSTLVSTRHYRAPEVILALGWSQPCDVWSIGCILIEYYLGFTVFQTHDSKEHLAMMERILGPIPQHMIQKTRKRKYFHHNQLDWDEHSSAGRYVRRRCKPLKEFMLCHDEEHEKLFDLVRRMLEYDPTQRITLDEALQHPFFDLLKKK
Method in brief: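 Recombinant human Clk4 (25 nM) phosphorylated RS repeat peptide (100 uM) with 1 uM ATP in Tris pH 7.5/MgCl2/EGTA/DTT/Triton buffer for 4.5 h at room temperature. Residual ATP was quantified by Kinase-Glo luciferase luminescence.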

[11] = target: Dual specificity protein kinase CLK4 (Homo sapiens) (UniProt Q9HAZ1); experiment: qHTS Assay for Inhibitors of CDC-like Kinase 4 (ADP-Glo Assay) (AID 1771); conditions: recombinant CLK4, ADP-Glo luminescence; series mostly up to 80 µM; note: nearly all actives have a fitted effect of over 70% in size; note: potency is the fitted concentration of half-maximal effect
Method in brief: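 Compounds are pin-transferred onto substrate mix (100 uM RS peptide, 1 uM ATP), then 25 nM Clk4 is added. After 1 hr at room temperature, ADP-Glo reagent runs 45 min, detection reagent 30 min, then luminescence is read.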

[12] = target: Dual specificity protein kinase CLK4 (Homo sapiens) (UniProt Q9HAZ1); experiment: qHTS Assay for Inhibitors of CDC-like Kinase 4 (ADP-FP Assay) (AID 1795); conditions: Transcreener ADP fluorescence polarization; series mostly up to 50 µM; note: nearly all actives have a fitted effect of over 60% in size; note: potency is the fitted concentration of half-maximal effect
Method in brief: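 Recombinant human Clk4 (6.25 nM) phosphorylated RS repeat peptide (100 uM) with 1 uM ATP in Tris pH 7.5/MgCl2/EGTA/DTT/Triton buffer for one hour. ADP was quantified by Transcreener competitive fluorescence polarization against an ADP calibration curve.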

[13] = target: Ubiquitin carboxyl-terminal hydrolase 1 (Homo sapiens) (UniProt O94782); experiment: Inhibitors of USP1/UAF1: Pilot qHTS (AID 504865); conditions: purified USP1/UAF1, Ub-rhodamine cleavage fluorescence; series mostly up to 54.9 µM;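 note: rhodamine fluorescence freed from ubiquitin-rhodamine substrate followed over time; top concentration of the series differs between compounds; % is set by controls: 0 for no effect and ±100 for the full control effect; nearly all actives have a fitted effect of over 35% in size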
Sequence of Ubiquitin carboxyl-terminal hydrolase 1 (Homo sapiens) (O94782 whole entry, looked up): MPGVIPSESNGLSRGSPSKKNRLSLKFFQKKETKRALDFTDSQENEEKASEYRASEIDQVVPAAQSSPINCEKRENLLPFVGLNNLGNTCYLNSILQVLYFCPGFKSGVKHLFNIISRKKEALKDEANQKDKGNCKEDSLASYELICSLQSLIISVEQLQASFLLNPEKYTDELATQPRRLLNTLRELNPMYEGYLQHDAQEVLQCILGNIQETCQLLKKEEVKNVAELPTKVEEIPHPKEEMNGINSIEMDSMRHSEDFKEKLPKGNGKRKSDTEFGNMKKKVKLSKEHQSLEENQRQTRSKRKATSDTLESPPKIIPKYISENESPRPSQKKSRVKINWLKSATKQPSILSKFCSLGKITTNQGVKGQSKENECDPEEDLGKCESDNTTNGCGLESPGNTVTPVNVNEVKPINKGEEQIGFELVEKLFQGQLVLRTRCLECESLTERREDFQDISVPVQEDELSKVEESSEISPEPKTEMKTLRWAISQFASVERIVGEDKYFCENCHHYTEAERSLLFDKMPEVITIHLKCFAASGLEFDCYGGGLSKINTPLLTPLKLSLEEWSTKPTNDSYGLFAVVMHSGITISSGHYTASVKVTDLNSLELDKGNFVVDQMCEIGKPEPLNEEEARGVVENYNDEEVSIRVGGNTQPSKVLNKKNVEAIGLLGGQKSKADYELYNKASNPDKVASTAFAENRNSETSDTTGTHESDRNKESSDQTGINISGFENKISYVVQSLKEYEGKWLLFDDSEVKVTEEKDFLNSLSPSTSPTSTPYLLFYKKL
Method in brief: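 USP1/UAF1 complex (1nM) preincubated with compound 15 min at room temperature, then Ub-Rho substrate (150nM final) added. Fluorescence read kinetically at 480/540 nm, 6 reads every 60 seconds. Buffer: 50mM HEPES pH 7.8, 0.5mM EDTA, 0.1 mg/ml BSA, 1mM TCEP, 0.01% Tween-20.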

[14] = Primary qHTS for small molecule stabilizers of the endoplasmic reticulum resident proteome: Secreted ER Calcium Modulated Protein (SERCaMP) assay (AID 1508630); conditions: SH-SY5Y GLuc-SERCaMP (Gaussia luciferase released on ER calcium loss) secretion, thapsigargin, luminescence; series mostly up to 38.4 µM; note: % is set by controls: 0 for no effect and ±100 for the full control effect
Method in brief: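 The SH-SY5Y reporter protocol was run at 3 concentrations up to 38.3 uM (primary) or 11 concentrations (follow-up): 16 h compound, 100 nM thapsigargin for 4 h, then extracellular luciferase luminescence.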

[15] = NFAT Signaling Pathway (AID 444; active = well fitted curve in either direction with a large enough effect, not every such curve was filed as active;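 note: carbachol stimulus at about its EC50 of 1 µM final; % is set by controls: 0 for no effect and ±100 for the full control effect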); conditions: Jurkat NFAT-bla M1, carbachol, beta-lactamase ratio, 5 h; at 7.69 µM (top of the series) unless noted
Method in brief: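 Jurkat cells carrying an NFAT-driven β-lactamase reporter and co-transfected muscarinic M1 receptor were treated with compound plus carbachol (1 uM final, an EC50 level) for 5 h at 37 °C. CCF4 loading followed for 1 h at RT; 460/530 nm ratio gave %activity.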

[16] = Stat Signaling Pathway (AID 446; active = well fitted curve in either direction with a large enough effect, not every such curve was filed as active); conditions: ME-180 (cervical carcinoma) SIE beta-lactamase reporter, IL-6 stimulated, 5 h; at 7.69 µM (top of the series) unless noted
Method in brief: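 Emission at 460 and 530 nm (excitation 405 nm) reports SIE-controlled beta-lactamase in ME-180 cells. Cells received compound with 40 pM IL-6 for 5 hrs at 37 C; data scaled between 300 pM IL-6 and 125 nM JAK-inhibitor controls.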

[17] = target: Cytochrome P450 2C9 (Homo sapiens) (UniProt P11712); experiment: qHTS Assay for Inhibitors and Substrates of Cytochrome P450 2C9 (AID 883); conditions: recombinant CYP2C9, luciferin-H luminescence, 60 min; series mostly up to 57.1 µM; note: nearly all actives have a fitted effect of over 60% in size; note: potency is the fitted concentration of half-maximal effect
Method in brief: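 CYP2C9 deoxyluciferin hydroxylation, 37C, 60 min with NADPH regeneration; 10nM enzyme, 100uM Luciferin-H (KM). Glo detection reagent stopped reaction; luminescence normalized to sulphaphenazole (57uM) full inhibition.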

[18] = target: Cytochrome P450 3A4 (Homo sapiens) (UniProt P08684); experiment: qHTS Assay for Inhibitors and Substrates of Cytochrome P450 3A4 (AID 884); conditions: recombinant CYP3A4, Luciferin-PPXE luminescence; series mostly up to 57.1 µM; note: potency is the fitted concentration of half-maximal effect; nearly all actives have a fitted effect of over 50% in size
Method in brief: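 Luminescent readout of luciferin produced by CYP3A4 (20 nM) dealkylation of Luciferin-PPXE, 25 uM (its KM). NADPH-driven reaction ran 60 min at RT after 10 min compound preincubation; data scaled to 57 uM ketoconazole as 100% inhibition.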

[19] = target: Cytochrome P450 2C19 (Homo sapiens) (UniProt P33261); experiment: qHTS Assay for Inhibitors and Substrates of Cytochrome P450 2C19 (AID 899); conditions: recombinant CYP2C19, luciferin-H EGE luminescence; series mostly up to 57.1 µM; note: potency is the fitted concentration of half-maximal effect; nearly all actives have a fitted effect of over 60% in size
Sequence of Cytochrome P450 2C19 (Homo sapiens) (P33261 whole entry, looked up): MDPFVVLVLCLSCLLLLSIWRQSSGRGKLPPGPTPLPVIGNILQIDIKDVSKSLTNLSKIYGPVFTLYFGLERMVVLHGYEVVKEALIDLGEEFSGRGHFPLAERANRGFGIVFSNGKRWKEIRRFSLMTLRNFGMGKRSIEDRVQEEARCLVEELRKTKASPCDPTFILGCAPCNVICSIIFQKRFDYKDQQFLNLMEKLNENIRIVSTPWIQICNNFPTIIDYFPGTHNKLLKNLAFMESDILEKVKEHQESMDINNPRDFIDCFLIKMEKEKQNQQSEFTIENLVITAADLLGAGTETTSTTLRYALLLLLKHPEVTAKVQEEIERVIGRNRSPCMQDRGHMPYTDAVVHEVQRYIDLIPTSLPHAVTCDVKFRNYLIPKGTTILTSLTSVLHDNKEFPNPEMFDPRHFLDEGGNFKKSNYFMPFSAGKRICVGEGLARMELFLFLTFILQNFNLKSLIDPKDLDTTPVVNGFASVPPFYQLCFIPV
Method in brief: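 In 50mM KPO4, the reaction held 5nM enzyme and KM-level (10uM) Luciferin-H EGE; it ran 60 min at 37C after NADPH regeneration and a 10 min compound preincubation. Luminescence values were scaled to 57uM ketoconazole as complete inhibition.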

[20] = measured here: cell count channel max response
[21] = measured here: lipid channel max response

O=c1c(-c2ccc(F)cc2)nc2cnc(Nc3ccccc3)nc2n1C[C@H]1CCCO1
-76%: max response [9, 21]
inactive: Potency [1] > 11.4 µM | activity change, negative = inhibition [2] -19.3% | Potency [4] > 9.22 µM | Potency [5] > 46 µM | outcome [6] | Potency [7] | Potency [8] | Potency [10] | Potency [11] | Potency [12] | Potency [13] | Potency [14]
active: Potency [3] 2 µM | Potency [9] 3.55 µM
-27.1%: max response [9, 20]

COCCNc1ncnc2ccc(-c3ccoc3)cc12
3.39%: max response [9, 21]
6.14%: max response [9, 20]
active: Potency [3] 15.8 µM | Potency [10] 0.891 µM | Potency [11] 1 µM | Potency [12] 0.224 µM
inactive: Potency [1] > 11.4 µM | activity change, negative = inhibition [2] -23.8% | activity change, negative = inhibition [15] 11.2% | Potency [4] > 46 µM | Potency [5] > 46 µM | outcome [6] | Potency [7] | activity change, negative = inhibition [9] 0.0459% | Potency [14]

COc1ccc(-n2c(=O)c(-c3cccs3)nc3cnc(N(C)C)nc32)cc1
25.4%: max response [9, 21]
inactive: Potency [1] > 11.4 µM | activity change, negative = inhibition [2] -10.2% | Potency [3] | activity change, negative = inhibition [15] -4.88% | activity, negative = inhibition [16] -9.54% | Potency [5] > 46 µM | outcome [6] | Potency [17] | activity change, negative = inhibition [9] 7.83% | Potency [10] | Potency [11] | Potency [12] | Potency [14]
19%: max response [9, 20]

Fc1ccc(Nc2ncncc2-c2ccccc2C(F)(F)F)cc1
inactive: Potency [1] > 11.4 µM | activity change, negative = inhibition [2] -13.5% | activity, negative = inhibition [16] 23.6% | Potency [4] > 46 µM | Potency [5] > 46 µM | outcome [6] | Potency [8] | activity change, negative = inhibition [9] 3.62% | Potency [10] | Potency [11] | Potency [12] | Potency [13] | Potency [14]
13%: max response [9, 20]
active: Potency [3] 20 µM | Potency [18] 0.398 µM | Potency [19] 7.94 µM
14.7%: max response [9, 21]

CN(Cc1ccco1)c1ncncc1-c1cccc(C#N)c1
active: Potency [3] 12.6 µM | Potency [18] 7.94 µM
14.4%: max response [9, 20]
inactive: Potency [1] > 11.4 µM | activity change, negative = inhibition [2] 21.3% | activity, negative = inhibition [16] 7.25% | Potency [4] > 46 µM | Potency [5] > 46 µM | outcome [6] | Potency [7] | Potency [8] | activity change, negative = inhibition [9] 5.47% | Potency [10] | Potency [11] | Potency [12] | Potency [14]
17.8%: max response [9, 21]

O=c1c(CCc2ccccc2)nc2cncnc2n1Cc1ccc(F)cc1
23.1%: max response [9, 21]
active: Potency [3] 10 µM | Potency [17] 7.94 µM | Potency [19] 6.31 µM
18.7%: max response [9, 20]
inactive: Potency [1] > 11.4 µM | activity change, negative = inhibition [2] -7.12% | activity change, negative = inhibition [15] -3.47% | Potency [4] > 9.22 µM | Potency [5] > 46 µM | Potency [8] | activity change, negative = inhibition [9] 5.86% | Potency [10] | Potency [11] | Potency [12] | Potency [13] | Potency [14]
